GLS inhibitor: glutaminase GLS (human) inhibition | O94925 | GLS enzymatic activity, qHTS titration | Potency, µM (highest dose often 45.5 µM), for inactives: at the highest dose activity change, negative = inhibition, most hits filed as inhibitors | hit rate 0.21% among 410,000; active = well fitted inhibition curve with a large enough effect; inconclusive = small, poorly fitted or top-dose-only effect, or another doubt; inactive = no such curve, though single readings can be large or run the other way; also: potency is read from the fitted curve at half-maximal effect; % is scaled to controls: 0 for no effect and ±100 for the full control effect
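hKGA in 45 mM KH2PO4 pH 8.2, 0.02% Tween-20 with pin-transferred compounds; 1 mM L-glutamine (stock) plus glutamate oxidase/HRP/Amplex Red coupling added. Fluorescence read initially and after 30 min at RT.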
CXXC DNA block: inhibitors of human MLL CXXC domain-DNA interaction; Q03164; Potency, µM (series often up to 115 µM), for inactives: at the highest dose activity change, negative = inhibition, hits mostly inhibitors; MLL-CXXC / FITC-HOXA9 DNA fluorescence polarization; hit rate 0.037% among 290,000; active = well fitted inhibition curve with a large enough effect in the polarisation, with a control signal flat, not every such curve was filed as active; inconclusive = small, poorly fitted or top-dose-only effect, or effect the other way, or a change in a side signal; inactive = no such curve, though single readings can be large or run the other way; the % refers to the polarisation; also: potency is read from the fitted curve at half-maximal effect
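Purified MLL-CXXC (added from a 7 uM solution) was preincubated 5 min at ambient with pinned compounds in 50 mM Tris-HCl pH 7.5, 50 mM NaCl, 1 mM DTT, 0.05% BSA. Fluorescein-labeled HOX-A9 DNA (50 nM solution) followed, 30 min, then polarization read.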
Six1-Eya2 inh: inhibitors of human Six1/Eya2 interaction; AlphaScreen GST-Six1/His-Eya2 binding, biochemical; hits give low values; Q15475+O00167; activity change, % (test concentration not listed); hit rate 0.56% among 360,000; also: % is scaled to controls: 0 for no effect and ±100 for the full control effect
Target sequence (O00167 whole entry, looked up): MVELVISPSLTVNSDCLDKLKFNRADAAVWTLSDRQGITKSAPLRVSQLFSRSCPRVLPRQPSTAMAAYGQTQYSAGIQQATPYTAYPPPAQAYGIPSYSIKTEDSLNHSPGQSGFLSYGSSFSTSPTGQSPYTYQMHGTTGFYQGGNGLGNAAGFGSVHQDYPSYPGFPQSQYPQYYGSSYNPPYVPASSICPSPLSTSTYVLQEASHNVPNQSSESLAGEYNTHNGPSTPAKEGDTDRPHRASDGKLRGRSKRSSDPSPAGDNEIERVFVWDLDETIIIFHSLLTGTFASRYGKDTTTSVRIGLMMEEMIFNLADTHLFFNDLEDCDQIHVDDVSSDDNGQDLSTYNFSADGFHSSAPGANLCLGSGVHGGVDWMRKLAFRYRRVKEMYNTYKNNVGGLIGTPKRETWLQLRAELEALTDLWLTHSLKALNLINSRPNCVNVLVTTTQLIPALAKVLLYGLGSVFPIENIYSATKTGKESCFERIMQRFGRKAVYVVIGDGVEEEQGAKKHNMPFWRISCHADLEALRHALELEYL
Target sequence (Q15475 whole entry, looked up): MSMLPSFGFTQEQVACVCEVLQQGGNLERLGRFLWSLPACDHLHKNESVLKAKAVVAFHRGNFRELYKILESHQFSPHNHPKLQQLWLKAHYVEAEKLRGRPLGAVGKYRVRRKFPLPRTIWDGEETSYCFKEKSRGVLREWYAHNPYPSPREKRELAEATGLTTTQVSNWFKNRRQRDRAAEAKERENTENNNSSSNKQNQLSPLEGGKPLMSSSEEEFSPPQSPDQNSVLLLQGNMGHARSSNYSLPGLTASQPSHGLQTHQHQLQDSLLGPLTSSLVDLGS
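Compounds are tested against tagged Six1 and Eya2 proteins bridged by glutathione donor and nickel acceptor beads; after a one-hour incubation at 37 °C without light, AlphaScreen emission is recorded.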
CtBP-E1A blk: CtBP/E1A binding inhibition. AlphaScreen GST-E1A/His-CtBP binding, 1536-well; hits give low values. activity change, % (concentration not given with the values). hit rate 0.49% among 340,000. AID 651724; also: % is scaled to controls: 0 for no effect and ±100 for the full control effect
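GST-E1A and His-tagged CtBP (125 nM each as 5X stock) were preincubated with pin-transferred compound for 2 h at 37 °C in the dark, then glutathione donor and nickel acceptor beads were added for 1 h before AlphaScreen reading.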
Menin-MLL TR inh: displaces Texas Red mutant MLL peptide from human menin; O00255; Menin + Texas Red MLL mutant peptide, fluorescence polarization; Potency, µM (series often up to 61.6 µM), without a hit: top-dose FP activity change, negative = inhibition, usual class: inhibitors; hit rate 0.23% among 270,000; AID 1768; active = well fitted inhibition curve with a large enough effect in the polarisation, with a control signal flat, not every such curve was filed as active; inconclusive = small, poorly fitted or top-dose-only effect, or effect the other way, or a change in a side signal; inactive = no such curve, though single readings can be large or run the other way; the % refers to the polarisation; also: potency is read from the fitted curve at half-maximal effect; % of control where 0% means no effect
Menin-MLL FL inh: inhibitors of human menin-MLL interaction, wild-type MLL peptide; 290,000 tested, under 10 active; Fluorescence polarization, fluorescein-MLL peptide displacement from menin; AID 1766; FP activity change, % at 61.4 µM; active = well fitted curve in the direction sought with a large enough effect in the polarisation, not every such curve was filed as active; inconclusive = small, poorly fitted or top-dose-only effect, or effect the other way, or a change in a side signal; inactive = no such curve, though single readings can be large or run the other way; the % refers to the polarisation; also: % of control where 0% means no effect
* hit, by the source's call; ? = inconclusive; . = no result given; ! = not confirmed by another sample; [ ] = another dose, or the depositor's remark. An excerpt weighted towards active compounds, which were near 0.83% of everything screened. Rule as the data show it, unless noted: active = activity change below about -65%; inconclusive = mostly about -30% to -63%; inactive = weaker than that.

SMILES	GLS inhibitor	CXXC DNA block	Six1-Eya2 inh	CtBP-E1A blk	Menin-MLL TR inh	Menin-MLL FL inh
COC(=O)\C(C(C)=O)=C(/C=C/C=C/C=C/N(C)C)N(C)C	11µM*	?	?	1	?	?
O=C(Nc1ccc(F)cc1)c1nc[nH]c1C(=O)O	1%	-11%	-77*	.	3%	-12
COc1c(O)cccc1/C=N/NC(=O)Cn1ccnc1C	7%	10%	-93*	.	.	2
O=C(O)c1ccccc1-c1ccc(/C=c2\sc3nc4cc(Br)cnc4n3c2=O)o1	13µM*	72%	-81*	?	9%	?
O=C(Nc1nc(-c2ccccn2)cs1)c1ccc(F)c(S(=O)(=O)N2CCOCC2)c1	-8%	.	-93*	-93*	.	.
CCOC(=O)c1cccc(NS(=O)(=O)c2cc(Br)cc3c2N(C(=O)C2CC2)CC3)c1	0%	.	.	.	.	.
Cc1cccc(C(=O)Oc2c(Br)cc(Br)cc2/C=N/NC(=O)c2ccncc2)c1	-6%	6%	-2	2	.	.
CC(/C=N/Nc1nnc(C)c(=O)[nH]1)=C\c1ccccc1	10%	-1%	-7	9	?	1
O=C(Nc1cccc(F)c1)N1CCCC2(CCN(C(=O)c3cc(C(F)(F)F)cc(C(F)(F)F)c3)CC2)C1	.	.	.	.	2%	15
CN(C)c1ccc(CNc2ncc(Br)cc2Br)cc1	1%	0%	-66*	?	-14%	3
CC(C)(C)NC(=O)CCN(/N=C/c1ccccc1)C1=NS(=O)(=O)c2ccccc21	11%	3%	?	-65*	?	3
CC(=O)NC(c1cccs1)c1cc([N+](=O)[O-])c2cccnc2c1O (centres undefined)	4%	-3%	-89*	-87*	?	6
CCCCCCCCCCCCCCCCOC[C@H](COP(=O)([O-])OCC[N+](C)(C)C)OC(=O)CCCCCCCC(=O)O	.	.	.	.	-8%	-2
O=C1CC(C(=O)N2CCN(c3ccccc3Cl)CC2)CN1Cc1ccccc1 (centres undefined)	0%	.	4	-6	.	.
Nc1c(C(=O)NC2CC2)sc2nc3c(c(-c4ccco4)c12)CC/C3=C/c1ccco1	1.8µM*	7%	?	-23	?	11
COc1ccc(S(=O)(=O)c2c(C)c(NS(=O)(=O)c3ccccc3)cc(C)c2O)cc1	3.2µM*!	27%	-9	0	7%	-3
O=C(O)C1Sc2[nH]c(=O)sc2C2c3ccc(O)cc3OC(=O)C12 (centres undefined)	8.9µM*	7%	-3	8	-1%	?
O=C(NCc1ccco1)C1CC2CCC1C2 (centres undefined)	-2%	8%	-70*	?	-5%	4
C=CCN1C(=CCO)[C@H]2C[C@H]3[C@@H]1CC[C@@]31c3ccccc3N3C=C4[C@@H]5N(/C=C/2[C@H]31)c1ccccc1[C@]51CC[C@H]2[C@H]1C[C@@H]4/C(=C/CO)N2CC=C	-2%[20 µM]	8%[51.4 µM]	.	.	4%[24.8 µM]	5[24.8 µM]
Cc1nc(N/N=C/c2ccc(O)cc2)c2cnn(-c3ccccc3)c2n1	3%	-7%	?	-76*	?	-5
NC(Cc1cnc[nH]1)c1csc(Nc2ccc(C(F)(F)F)cn2)n1 (centres undefined)	-4%	.	-90*	-92*	.	.
Cc1nc2ccc(C(=O)N/N=C/c3ccccc3O)cc2[nH]1	-14%	162%	-80*	-88*	?	-1
O=[N+]([O-])c1cc(/C=N/Nc2nc3ccccc3[nH]2)c(O)cc1O	16%	1%	-97*	-99*	?	1
Cn1c(N)c(C(=O)COC(=O)c2cc(-c3ccco3)nc3ccccc23)c(=O)n(C)c1=O	7.9µM*	9%	?	?	?	12
N=c1c2c(-c3ccccc3)c(-c3ccccc3)n(Cc3ccccc3)c2ncn1CCCn1ccnc1	-3%	83%	-6	-1	22µM*	-2
SMILES	GLS inhibitor	CXXC DNA block	Six1-Eya2 inh	CtBP-E1A blk	Menin-MLL TR inh	Menin-MLL FL inh
Oc1ccc2ccccc2c1/C=N/Nc1nnc(-c2ncc[nH]2)c2ccccc12	-8%	-22%	-67*	-73*	.	?
CC(C)C[C@H](NC(=O)[C@H](Cc1ccccc1)C[C@@H](O)[C@H](Cc1ccccc1)NC(=O)OC(C)(C)C)C(=O)N[C@@H](Cc1ccccc1)C(N)=O	.	.	.	.	?	-1
CC(=NNC(=S)Nc1ccccc1)c1ccccn1	29%	.	-89*	?	.	.
Cc1ccc(/C=C2/Sc3ccc(C(=O)NCc4ccccn4)cc3NC2=O)cc1	18µM*	59%	-14	-22	.	.
O=C(/C=C/c1ccc(O)c(O)c1)c1ccccc1O	5.6µM*	32%	-5	1	.	11
COc1ccc2ccccc2c1/C=N/N1C(=O)CSC1=S	?	-3%	-28	0	?	?
O=[N+]([O-])c1ccc(N/N=C/c2c[nH]c3ccccc23)cc1	?	-2%	-26	-16	?	?
CCN(CC)S(=O)(=O)c1cccc(C(=O)N/N=C/c2ccc(O)c(O)c2O)c1	-25%	16%	-91*	-93*	?	5
CC(C)Oc1ccc(CN2CCc3nc(Nc4ccc5c(c4)OCCO5)ncc3C2)cc1	12%	.	.	.	.	.
CC(C)(C)NC(=O)CCN(/N=C/c1ccccc1F)C1=NS(=O)(=O)c2ccccc21	14%	-2%	6	2	?	-1
COc1cccc(/C=N/NC(=O)C(=O)N2CCCC2)c1O	19%	20%	-89*	10	?	6
CNc1nc(-c2ccccn2)nnc1-c1ccccc1	6%	-28%	-93*	-95*	-9%	1
O=C(N/N=C/c1ccccc1O)C(=O)N1CCCCCC1	20%	4%	-79*	-88*	.	.
O=C(NCc1cccc2ccccc12)[C@H]1C[C@@H]1[C@H](NP(=O)(c1ccccc1)c1ccccc1)c1ccccc1	.	.	.	.	-3%	8
CCOC(=O)c1ccccc1NC(=O)CSc1ccc(-c2ccccn2)nn1	0%	5%	-84*	-86*	.	.
CC(=NNC(=S)N1CCCCC1)c1ccccn1	15%	.	-87*	-16	.	.
CO/N=C1\C[C@]2(C[C@@H]3C[C@H](C/C=C(/C)C[C@@H](C)/C=C\C=C4\CO[C@@H]5[C@@H](O)C(C)=C[C@@H](C(=O)O3)[C@]45O)O2)O[C@@H](/C(C)=C/C(C)C)[C@H]1C	-1%	.	.	.	.	.
COc1cc(/C=C/C(=O)OCC(=O)Nc2ccc(C)cc2[N+](=O)[O-])ccc1O	5.6µM*	-29%	3	?	21%	3
Nc1c(S(=O)(=O)O)cc(Nc2ccc(Cl)cc2)c2c1C(=O)c1ccccc1C2=O	.	.	.	.	?	0
COc1cccc(/C=N/NC(=S)Nc2cccc(S(=O)(=O)N(C)C)c2)c1	-9%	6%	-4	-13	.	1
Cc1[nH][nH]c(=O)c1C(c1ccc(-c2ccc(F)cc2)o1)c1c(C)[nH][nH]c1=O	15%	-14%	-9	3	?	2
Cc1cccc(OCC(=O)NCC(=O)N/N=C/c2ccccc2)c1	-8%	16%	-2	3	-2%	2
CCC(C)CC(C)CC(C)C(=O)/C=C(/O)C(C)CC(C)C/C=C/C(C)C(O)C(C)C(O)CC1CCC(C)(C)O1 (centres undefined)	.	.	.	.	8%	8
CCCCc1ccc(-c2nn[nH]n2)nc1	2%	.	-81*	?	.	.
CC(=O)Oc1ccc2c(=O)c(/C=N/c3cc(=O)[nH]c(=S)[nH]3)coc2c1	11%	18%	-75*	-4	.	2

Source: PubChem (National Center for Advancing Translational Sciences (NCATS))
